Screens from PubChem.
HP1b binding inh – inhibitors of HP1-beta chromodomain binding to methylated histone tails | P83916 | AlphaScreen HP1-beta / biotin-H3K9me3 peptide binding | Potency, µM (top dose mostly 114 µM), actives largely listed as inhibitors | 390,000 tested, 0.56% active | AID 540317; also: nearly all actives have a fitted effect of over 70% in size
Target sequence (P83916 whole entry, looked up): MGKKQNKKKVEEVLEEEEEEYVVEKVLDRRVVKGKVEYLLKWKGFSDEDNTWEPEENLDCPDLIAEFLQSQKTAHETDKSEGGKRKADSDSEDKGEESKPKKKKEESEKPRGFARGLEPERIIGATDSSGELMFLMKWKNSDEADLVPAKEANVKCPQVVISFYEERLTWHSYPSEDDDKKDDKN
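HP1-beta protein (50 nM final) preincubated 30 min at room temperature with biotinylated H3(1-18)K9me3 peptide (50 nM) in PBS pH 7.4, 0.01% Tween-20, then compound added for 30 min. AlphaScreen streptavidin donor/nickel chelate acceptor beads (10 ug/mL final), 30 min dark, luminescence read.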
JMJD2A Tudor – JMJD2A Tudor domain (human) inhibition; O75164; AlphaScreen JMJD2A-Tudor / H3K4me3 peptide binding; Potency, µM (highest dose often 114 µM), hits mostly inhibitors; 390,000 tested, 4.4% active; also: nearly all actives have a fitted effect of over 50% in size
G9a inh – blocks human histone lysine methyltransferase G9a. Q96KQ7. G9a H3K9 monomethylation, AlphaScreen, 2 h. Potency, µM (top dose mostly 102 µM), most hits filed as inhibitors. 350,000 tested, 8.8% active. AID 504332; also: nearly all actives have a fitted effect of over 75% in size
Target sequence (Q96KQ7 913-1193 limits assumed): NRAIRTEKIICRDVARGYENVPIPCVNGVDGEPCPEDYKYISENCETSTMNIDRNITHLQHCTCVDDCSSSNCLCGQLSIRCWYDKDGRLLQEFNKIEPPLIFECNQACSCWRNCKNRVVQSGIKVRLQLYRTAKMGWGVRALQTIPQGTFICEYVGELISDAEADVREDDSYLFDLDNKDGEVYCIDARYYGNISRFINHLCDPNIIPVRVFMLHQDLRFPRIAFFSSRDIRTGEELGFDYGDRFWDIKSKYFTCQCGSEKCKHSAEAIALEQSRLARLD
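AlphaScreen read-out: biotin-H3K9 peptide (500 nM) methylation by 20 nM enzyme with 20 uM SAM, 2 h at room temperature after 15 min compound preincubation; anti-monomethyl H3K9 antibody plus donor/acceptor beads, 10 min dark.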
BAZ2B inh – inhibitors of human BAZ2B bromodomain; AlphaScreen BAZ2B-H3K14Ac peptide displacement; Q9UIF8; 360,000 tested, 4.4% active; Potency, µM (top dose mostly 114 µM), actives largely listed as inhibitors; also: nearly all actives have a fitted effect of over 60% in size
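Compounds, titrated to a top concentration of 110 uM, were incubated 30 min at room temperature with preformed BAZ2B/acetyl-K14 H3 peptide complex (50 nM each). Proximity signal was measured by AlphaScreen after 20 min with beads.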
CtBP-E1A inh – inhibitors of CtBP/E1A interaction | AlphaScreen GST-E1A/His-CtBP binding, 1536-well; active compounds read low | activity change, % (test concentration not listed) | 340,000 tested, 0.49% active | AID 651724; in the data active = activity change below about -65%; inconclusive = mostly about -30% to -63%
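AlphaScreen with 125 nM GST-E1A and 125 nM His-CtBP (5X stocks) in Tris pH 8.0, 300 mM NaCl, BSA, Tween 20, TCEP. Compounds preincubated 2 h at 37 deg C, then glutathione donor/nickel acceptor beads added for 1 h at 37 deg C in dark.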
Six1-Eya2 blk – inhibitors of human Six1/Eya2 interaction; activity change, % (test concentration not listed); AlphaScreen GST-Six1/His-Eya2 binding, biochemical; active compounds read low; AID 651725; Q15475+O00167; 360,000 tested, 0.56% active; in the data active = activity change below about -65%; inconclusive = mostly about -30% to -63%
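Compounds are tested against tagged Six1 and Eya2 proteins bridged by glutathione donor and nickel acceptor beads; after a one-hour incubation at 37 °C without light, AlphaScreen emission is recorded.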
Hits are given with their value; [ ] = dose if it differs, or a comment. Most compounds without a hit are left out; they make up all but 10% or so of the library. Unless noted, calls follow the shape of the dose curve; as a rule, active = well fitted inhibition curve with a large enough effect; inconclusive = small, poorly fitted or top-dose-only effect; inactive = no such curve, though single readings can be large or run the other way.

CC(=O)C1=C(NC(=O)c2ccccc2F)C[C@@H]2[C@H]1C2(C)C was read as HP1b binding inh inactive, JMJD2A Tudor inactive, G9a inh 56µM, BAZ2B inh inactive, CtBP-E1A inh inactive and Six1-Eya2 blk inactive.
`CC1CCN(S(=O)(=O)c2ccc(NC(=O)C3CC3)cc2)CC1` gave HP1b binding inh inactive, JMJD2A Tudor inactive, G9a inh inactive, BAZ2B inh inactive, CtBP-E1A inh inactive and Six1-Eya2 blk inactive.
Screening Cc1c(C(=O)NCc2n[nH]c(=S)n2-c2ccc(F)cc2)cccc1[N+](=O)[O-] returned HP1b binding inh inactive, JMJD2A Tudor 40µM, G9a inh 10µM, BAZ2B inh inactive, CtBP-E1A inh inactive and Six1-Eya2 blk inactive.
For COc1ccc(N2CCN(C(=O)c3cc(C4CC4)nn3-c3ccccc3)CC2)cc1 the results were HP1b binding inh inconclusive, JMJD2A Tudor 50µM, G9a inh inconclusive, BAZ2B inh 45µM, CtBP-E1A inh inactive and Six1-Eya2 blk inactive.
CCC(=O)N1N=C(c2ccc(NS(=O)(=O)c3ccc(C)cc3)cc2)CC1c1ccco1 (centres undefined) was read as HP1b binding inh inactive, JMJD2A Tudor inactive, CtBP-E1A inh inactive and Six1-Eya2 blk inactive.
For CCC(C)NC(=O)CCn1c(-c2ccccc2)cc(C(C)=O)c1C (centres undefined) the results were HP1b binding inh inactive, JMJD2A Tudor inactive, G9a inh inactive, BAZ2B inh 50.1µM, CtBP-E1A inh inactive and Six1-Eya2 blk inactive.
Screening Cn1c(=O)c(=O)n(C)c2cc(N3CCOCC3)c(NS(=O)(=O)c3ccc([N+](=O)[O-])cc3)cc21 returned HP1b binding inh inactive, JMJD2A Tudor inconclusive, G9a inh inconclusive, BAZ2B inh 79.4µM, CtBP-E1A inh inactive and Six1-Eya2 blk inactive.
Screening CC1CCc2c(sc(NC(=O)Cn3nc(C(F)(F)F)c4c3CCCCC4)c2C#N)C1 (centres undefined) returned HP1b binding inh inactive, JMJD2A Tudor inactive, G9a inh inconclusive, BAZ2B inh inactive, CtBP-E1A inh inactive and Six1-Eya2 blk inactive.
`COc1ccc(-n2c(Cc3cccn3C)nnc2SCC(=O)N2CCCC2)cc1` gave HP1b binding inh inactive, JMJD2A Tudor inactive, G9a inh 45µM, BAZ2B inh inactive, CtBP-E1A inh inactive and Six1-Eya2 blk inactive.
`Cc1nc(NC(=O)C(Cl)Cl)sc1C(=O)N(C)C` gave HP1b binding inh inactive, JMJD2A Tudor 79µM, G9a inh inconclusive, BAZ2B inh inconclusive, CtBP-E1A inh inactive and Six1-Eya2 blk inactive.
`COc1ccccc1NC(=O)C1=C(C)Nc2nc3ccccc3n2C1c1cccc(Br)c1` (centres undefined) gave HP1b binding inh inactive, JMJD2A Tudor inactive, G9a inh inconclusive and BAZ2B inh inactive.
For CSc1nc2c(C)c(C)c(C)c(C)c2[nH]1 the results were HP1b binding inh inactive, JMJD2A Tudor inactive, BAZ2B inh inactive, CtBP-E1A inh inactive and Six1-Eya2 blk inactive.
For Brc1ccccc1OCCCN1CCCCCC1 the results were HP1b binding inh inconclusive, JMJD2A Tudor 1µM, G9a inh 56µM, BAZ2B inh inconclusive, CtBP-E1A inh inactive and Six1-Eya2 blk inactive.
Screening COc1cccc(N2CCN(C(=O)c3cccc(NC(=O)c4nsc5ccccc45)c3)CC2)c1 returned HP1b binding inh inactive, JMJD2A Tudor inactive, G9a inh inactive and BAZ2B inh inactive.
Nc1ccc(-c2c3ccc(=O)cc-3oc3cc(O)ccc23)cc1C(=O)O was read as HP1b binding inh inconclusive, JMJD2A Tudor inconclusive, G9a inh 45µM, BAZ2B inh inconclusive, CtBP-E1A inh inactive and Six1-Eya2 blk inactive.
`Cn1cc(SCC(=O)Nc2nccs2)c2ccccc21` gave HP1b binding inh inactive, JMJD2A Tudor inactive, G9a inh inactive, BAZ2B inh inactive, CtBP-E1A inh inactive and Six1-Eya2 blk inactive.
For COc1cc(C(=S)N2CCCC2)ccc1OS(=O)(=O)c1ccc(NC(C)=O)cc1 the results were HP1b binding inh inactive, JMJD2A Tudor inactive, G9a inh inconclusive, BAZ2B inh inactive, CtBP-E1A inh inactive and Six1-Eya2 blk inactive.
For O=C(Nc1cc(C(F)(F)F)ccc1Cl)c1cc(-c2ccc3c(c2)OCCO3)on1 the results were HP1b binding inh inactive, JMJD2A Tudor inactive, G9a inh inactive and BAZ2B inh inactive.
For CCCCCC(=O)N(c1ccc(OCC)cc1)S(=O)(=O)c1ccc2c(c1)n(C)c(=O)n2C the results were HP1b binding inh inactive, JMJD2A Tudor inactive, G9a inh inactive and BAZ2B inh inactive.
CCC(=O)N1CCN(c2nc3c(C)cccc3s2)CC1 was read as HP1b binding inh inactive, JMJD2A Tudor inactive, G9a inh inactive and BAZ2B inh inactive.
Screening Cc1ccc(NC(=O)C(=O)NN)cc1 returned HP1b binding inh inactive, JMJD2A Tudor inactive, G9a inh 50µM, BAZ2B inh inconclusive, CtBP-E1A inh inactive and Six1-Eya2 blk inactive.
Screening C=CCn1c(-c2cccc(S(=O)(=O)N3CCOCC3)c2)n[nH]c1=S returned HP1b binding inh inactive, JMJD2A Tudor 7.08µM, G9a inh 7.08µM, BAZ2B inh inactive, CtBP-E1A inh inactive and Six1-Eya2 blk inactive.
Screening CCc1ccc2[nH]c(=O)c(CN(Cc3cccnc3)Cc3nnnn3Cc3ccccc3)cc2c1 returned HP1b binding inh inactive and JMJD2A Tudor inactive.
Screening CCCSCCCNC(=O)c1ccc(Cn2c(=O)c3cccn3c3cccnc32)cc1 returned HP1b binding inh inactive, JMJD2A Tudor inactive, G9a inh inactive and BAZ2B inh inactive.
For CC(=O)c1sc2nc(CSc3nnnn3-c3ccccc3)[nH]c(=O)c2c1C the results were HP1b binding inh inactive, JMJD2A Tudor inactive, G9a inh 56.2µM, BAZ2B inh inconclusive, CtBP-E1A inh inactive and Six1-Eya2 blk inactive.
`CSc1ccc(-c2sc(Nc3cccc4ccccc34)n[n+]2-c2ccccc2)cc1` gave HP1b binding inh inactive, JMJD2A Tudor 79µM, BAZ2B inh 18µM, CtBP-E1A inh inactive and Six1-Eya2 blk inactive.
`O=C(O)C1CCCNC1` (centres undefined) gave HP1b binding inh inactive, JMJD2A Tudor inactive, G9a inh inactive, BAZ2B inh inactive, CtBP-E1A inh inactive and Six1-Eya2 blk inactive.
For Cc1cnc(C(=O)Nc2nnc(C)s2)cn1 the results were HP1b binding inh inactive, JMJD2A Tudor 1.1µM, G9a inh 2µM, BAZ2B inh inconclusive, CtBP-E1A inh inactive and Six1-Eya2 blk inactive.
Screening O=[N+]([O-])c1cc(/C=N/n2c(-c3ccncc3)n[nH]c2=S)ccc1Cl returned HP1b binding inh inactive, JMJD2A Tudor inconclusive, BAZ2B inh inconclusive, CtBP-E1A inh inactive and Six1-Eya2 blk inactive.
